miR-122 inh: miR-122 sensor activation. Huh7 psiCHECK-miR122 Renilla luciferase sensor, 48 h. activation, % at 12.5 µM. 340,000 compounds, 0.14% hits. AID 623901;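 active = mean activation of 30% or more, with every replicate also reaching 30%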;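 also: higher luciferase signal means stronger suppression of miR-122 activity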
Each line names hits and unclear results; the compound was inactive in the other large screens. The full list was thinned out, with hits kept by preference.

CCC(=O)N(C)C[C@@H]1Oc2cc(-c3cccc(C#N)c3)ccc2S(=O)(=O)N([C@H](C)CO)C[C@H]1C	none
COc1cnc(-c2ccccn2)nc1Sc1ccccc1Cl	miR-122 inh 39
CO[C@@H]1CN(C)C(=O)c2cc(NC(=O)C3CCOCC3)ccc2OC[C@@H](C)N(C)C[C@H]1C	none
COc1cccc(-c2ccc3c(c2)O[C@@H](CN(C)C(=O)C2CCCCC2)[C@@H](C)CN([C@H](C)CO)S3(=O)=O)c1	none
CCCC#Cc1ccc2c(c1)O[C@H](CN(C)S(C)(=O)=O)[C@H](C)CN([C@H](C)CO)S2(=O)=O	none
C[C@H](O)C#Cc1ccc2c(c1)O[C@@H](CN(C)Cc1cncnc1)[C@@H](C)CN([C@H](C)CO)S2(=O)=O	none
CCS(=O)(=O)Nc1ccc2c(c1)C(=O)N(C)C[C@H](OC)[C@H](C)CN[C@H](C)CO2	none
Cc1ccc(S(=O)(=O)N(C)C[C@H]2Oc3ncc(C#CCC(C)C)cc3C(=O)N([C@@H](C)CO)C[C@@H]2C)cc1	none
CC(C)CC#Cc1cnc2c(c1)C(=O)N([C@@H](C)CO)C[C@@H](C)[C@H](CN(C)C(=O)Nc1cc(F)ccc1F)O2	none
COc1cccc(-c2cnc3c(c2)C(=O)N([C@H](C)CO)C[C@H](C)[C@H](CN(C)Cc2cccnc2)O3)c1	none
CC(C)CC#Cc1ccc([C@H]2[C@@H](CO)N3CCCCN(S(=O)(=O)Cc4ccccc4)C[C@H]23)cc1	miR-122 inh 35
CCCN1C[C@@H](C)[C@@H](OC)CN(C)C(=O)c2ccc(NS(C)(=O)=O)cc2OC[C@H]1C	none
C[C@H](CO)N1C[C@H](C)[C@@H](CN(C)Cc2cccnc2)Oc2ncc(C#Cc3ccccn3)cc2C1=O	none
COc1cccc(-c2cnc3c(c2)C(=O)N([C@H](C)CO)C[C@@H](C)[C@H](CN(C)Cc2ccccc2)O3)c1	none
C[C@H]1CN([C@@H](C)CO)C(=O)c2cc(-c3ccc(C#N)cc3)cnc2O[C@@H]1CN(C)CC1CCOCC1	none
CC(C)CC#Cc1cnc2c(c1)C(=O)N([C@H](C)CO)C[C@H](C)[C@@H](CN(C)CC1CCOCC1)O2	none
C[C@@H]1CN([C@@H](C)CO)S(=O)(=O)c2ccc(/C=C/c3ccccc3)cc2O[C@@H]1CN(C)C(=O)NC1CCCCC1	miR-122 inh 41
C[C@@H]1CN([C@H](C)CO)C(=O)c2cc(-c3cccc(C#N)c3)cnc2O[C@H]1CN(C)C(=O)C1CCCCC1	none
COCC#Cc1cnc2c(c1)C(=O)N([C@@H](C)CO)C[C@H](C)[C@@H](CN(C)C(=O)Cc1cccnc1)O2	none
C[C@@H]1CN([C@H](C)CO)S(=O)(=O)c2ccc(-c3ccc(C(=O)N(C)C)cc3)cc2O[C@@H]1CN(C)C(=O)C1CCC1	miR-122 inh 43
COc1ccc(C#Cc2ccc3c(c2)O[C@@H](CN(C)C(=O)NC2CCCCC2)[C@H](C)CN([C@@H](C)CO)S3(=O)=O)cc1	none
CC(C)NC(=O)N(C)C[C@H]1Oc2cc(-c3ccccc3)ccc2S(=O)(=O)N([C@H](C)CO)C[C@@H]1C	none
COc1ccc(-c2c(C)nn3c(N)c(-c4ccccc4)cnc23)cc1OC	miR-122 inh 45
CO[C@@H]1CN(C)C(=O)c2ccc(NC(C)=O)cc2OC[C@@H](C)N(C(=O)c2ccccc2F)C[C@H]1C	miR-122 inh 35
CO[C@@H]1CN(C)C(=O)c2cc(NC(C)=O)ccc2OC[C@H](C)N(C(=O)c2ccccc2)C[C@@H]1C	none
COc1ccc(NS(=O)(=O)c2cc(NC(=O)c3ccc(F)cc3)ccc2OC)cc1	none
Cc1ccccc1-c1ccc([C@@H]2[C@@H](CO)N3CCCCN(C(=O)Nc4ccc(F)cc4)C[C@@H]23)cc1	miR-122 inh 31
COCC(=O)N(C)C[C@H]1Oc2cc(-c3cccc(F)c3)ccc2S(=O)(=O)N([C@H](C)CO)C[C@@H]1C	none
Cc1ccc(C)c(CSc2nnc(-c3cccnc3)o2)c1	none
COc1ccc(C#Cc2ccc([C@H]3[C@H](CO)N4CCCCN(C(=O)Nc5ccccc5)C[C@@H]34)cc2)cc1	miR-122 inh 35
C[C@H](CO)N1C[C@H](C)[C@H](CN(C)Cc2ccc(C(=O)Nc3ccccc3N)cc2)Oc2ccc(NC(=O)C3CCCCC3)cc2CC1=O	none
CCC(=O)Nc1ccc2c(c1)OC[C@H](C)N(Cc1ccccc1F)C[C@@H](C)[C@H](OC)CN(C)C2=O	none
Cc1ccc(-c2cnc3c(c2)C(=O)N([C@H](C)CO)C[C@@H](C)[C@@H](CN(C)C(=O)Cc2cccnc2)O3)cc1	none
Cc1ccc(-c2ccc3c(c2)O[C@H](CN(C)Cc2cccc(C(=O)O)c2)[C@@H](C)CN([C@@H](C)CO)S3(=O)=O)cc1	none
C[C@H]1CN([C@@H](C)CO)C(=O)c2cc(C#CC3(O)CCCC3)cnc2O[C@@H]1CN(C)C(=O)C1CCCCC1	none
COc1cccc(C(=O)Nc2ccc3c(c2)C(=O)N(C)[C@H]2CC[C@H](CC(=O)NCc4ccc(F)cc4)O[C@@H]2CO3)c1	miR-122 inh 53
C[C@H]1CN([C@@H](C)CO)S(=O)(=O)c2ccc(-c3ccc(C(=O)N(C)C)cc3)cc2O[C@H]1CN(C)C	none
C[C@H]1CN([C@@H](C)CO)C(=O)c2cc(/C=C/c3ccccc3)cnc2O[C@@H]1CN(C)C(=O)c1ccncc1	none
C[C@@H]1CN([C@H](C)CO)S(=O)(=O)c2ccc(-c3ccc(C(=O)N(C)C)cc3)cc2O[C@@H]1CN(C)C	none
CCCNC(=O)N(C)C[C@@H]1Oc2cc(C#CC(C)C)ccc2S(=O)(=O)N([C@H](C)CO)C[C@@H]1C	none
COc1ccccc1-c1ccc2c(c1)O[C@@H](CN(C)S(=O)(=O)c1ccc(C)cc1)[C@@H](C)CN([C@@H](C)CO)S2(=O)=O	none
